The results in this text go back to PubChem BioAssay (NCATS).

Values joined by “and” are separate entries in the source; they are usually repeats but may differ in a detail not shown here. Equal values may be shown once. Records with an inconclusive call do not appear. Active and inactive are the calls of the source. Unless noted, the call rests on the fitted dose curve.

The target in assay [1] is Glucocorticoid receptor (Homo sapiens) (UniProt P04150). Put plainly: qHTS assay for small molecule agonists of glucocorticoid receptor signaling (AID 588532; active means well fitted curve in the direction sought with a large enough effect in the signal ratio, with a control signal flat; the % refers to the signal ratio;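 further: 100% = dexamethasone at 0.1 µM and 0% = DMSO only wells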). Conditions: HeLa MMTV-bla, beta-lactamase ratio, agonist, 18 h; stronger effect = higher value; percent of dexamethasone control, DMSO zero. The essentials: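 Quantitative HTS using CellSensor MMTV-bla HeLa cells in charcoal/dextran-treated serum; compounds tested up to 92 uM. After 18 h at 37 C, CCF4 dye reported reporter induction.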
Chain of Glucocorticoid receptor (Homo sapiens) (P04150 whole entry, looked up): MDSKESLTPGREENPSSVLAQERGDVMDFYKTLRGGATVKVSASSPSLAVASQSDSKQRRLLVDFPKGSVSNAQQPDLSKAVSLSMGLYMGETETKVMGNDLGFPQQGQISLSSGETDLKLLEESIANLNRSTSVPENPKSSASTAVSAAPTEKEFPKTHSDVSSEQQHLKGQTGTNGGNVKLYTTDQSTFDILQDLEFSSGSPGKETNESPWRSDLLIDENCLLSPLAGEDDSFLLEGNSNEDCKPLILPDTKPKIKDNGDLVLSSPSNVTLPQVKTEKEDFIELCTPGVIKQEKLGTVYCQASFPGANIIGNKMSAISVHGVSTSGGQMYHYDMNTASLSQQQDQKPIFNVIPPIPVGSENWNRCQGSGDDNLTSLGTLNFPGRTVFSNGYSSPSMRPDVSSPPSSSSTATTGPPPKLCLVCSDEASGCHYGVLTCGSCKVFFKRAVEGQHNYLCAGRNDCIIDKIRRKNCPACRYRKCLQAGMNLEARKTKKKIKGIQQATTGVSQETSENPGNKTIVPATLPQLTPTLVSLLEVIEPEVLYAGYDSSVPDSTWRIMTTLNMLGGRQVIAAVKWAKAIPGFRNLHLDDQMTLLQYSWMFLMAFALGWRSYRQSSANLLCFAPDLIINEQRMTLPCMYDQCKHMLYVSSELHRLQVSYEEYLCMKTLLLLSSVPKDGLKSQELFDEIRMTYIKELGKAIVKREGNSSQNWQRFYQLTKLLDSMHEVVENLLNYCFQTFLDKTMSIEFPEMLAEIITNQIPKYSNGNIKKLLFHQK

The target is the same in assay [2]. Briefly: qHTS assay for small molecule antagonists of glucocorticoid receptor signaling (AID 588533; active means well fitted inhibition curve with a large enough effect in the signal ratio, with a control signal flat, not every such curve was filed as active; the % refers to the signal ratio;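 further: cells stimulated with 2 nM dexamethasone as agonist; on the % scale 0 is the no-effect control and ±100 the full control effect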). Conditions: HeLa MMTV-bla, GRE beta-lactamase ratio, antagonist mode, 18 h; series mostly up to 76.8 µM. An outline of the steps: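 Antagonist-mode qHTS: compound titrations added to GRE-bla HeLa cells, then dexamethasone 2 nM final; 18 h, 37 C. CCF4 FRET fluorescence normalized to dexamethasone and DMSO; IC50 from Hill fit.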

Assay [3] can be described thus: qHTS assay for small molecule antagonists of peroxisome proliferator-activated receptor delta signaling (AID 588535; active means well fitted inhibition curve with a large enough effect in the signal ratio, with a control signal flat, not every such curve was filed as active; the % refers to the signal ratio;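 on max response: cells co-treated with a PPAR-delta agonist as stimulator during compound exposure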). As to conditions: HEK293T PPARd-UAS-bla, beta-lactamase FRET ratio, 18 h; 460 nm channel. An outline of the steps: (§1)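 HEK293T PPAR-delta-UAS-bla cells, 4000/well, 2% charcoal/dextran FBS; 5 h 37 C; cpd titration; 18 h 37 C; CCF4 2 h RT; FI 460/530 nm; Hill fit → IC50, efficacy.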

In assay [4] the target is Peroxisome proliferator-activated receptor delta (Homo sapiens) (UniProt Q03181). The description is as above. Conditions: HEK293T PPARd-UAS-bla, beta-lactamase FRET ratio, 18 h; series mostly up to 76.7 µM. An outline of the steps:
as §1

The target of assay [5] is Peroxisome proliferator-activated receptor gamma (Homo sapiens) (UniProt P37231). Put plainly: qHTS assay for small molecule agonists of peroxisome proliferator-activated receptor gamma signaling (AID 588536; active means well fitted curve in the direction sought with a large enough effect in the signal ratio, with a control signal flat, not every such curve was filed as active; the % refers to the signal ratio;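 further: 0% = DMSO basal wells and 100% = rosiglitazone at 2 µM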). Conditions: HEK293 PPARg-UAS-bla, beta-lactamase ratio, 16 h, percent of rosiglitazone response, DMSO as zero; series mostly up to 76.7 µM. An outline of the steps:
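GeneBLAzer PPAR-gamma-UAS-bla HEK293 cells in 1% charcoal/dextran-treated FBS medium were treated 16 h at 37 C with compounds. Beta-lactamase activity was read by CCF4 ratio (460/530 nm). Response was normalized to 2 uM rosiglitazone (100%) and DMSO, then Hill-fitted for EC50 and efficacy.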

Assay [6] deals with Vitamin D3 receptor (Homo sapiens) (UniProt P11473). Put plainly: qHTS assay for small molecule antagonists of vitamin D receptor signaling (AID 588541).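 Further: receptor activated by calcitriol during compound treatment; on the % scale 0 is the no-effect control and ±100 the full control effect.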 As to conditions: HEK293T VDR-UAS-bla, beta-lactamase ratio, antagonist mode; series mostly up to 76.7 µM. The essentials: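 Antagonist-mode beta-lactamase reporter assay: HEK293T VDR-UAS-bla cells were exposed to titrated compound alongside 1-alpha,25-dihydroxyvitamin D3 at 3 nM final for 16 h. Values were normalized to the 50 nM agonist control and DMSO basal, with IC50 and efficacy from Hill equation fits.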
Chain of Vitamin D3 receptor (Homo sapiens) (P11473 whole entry, looked up): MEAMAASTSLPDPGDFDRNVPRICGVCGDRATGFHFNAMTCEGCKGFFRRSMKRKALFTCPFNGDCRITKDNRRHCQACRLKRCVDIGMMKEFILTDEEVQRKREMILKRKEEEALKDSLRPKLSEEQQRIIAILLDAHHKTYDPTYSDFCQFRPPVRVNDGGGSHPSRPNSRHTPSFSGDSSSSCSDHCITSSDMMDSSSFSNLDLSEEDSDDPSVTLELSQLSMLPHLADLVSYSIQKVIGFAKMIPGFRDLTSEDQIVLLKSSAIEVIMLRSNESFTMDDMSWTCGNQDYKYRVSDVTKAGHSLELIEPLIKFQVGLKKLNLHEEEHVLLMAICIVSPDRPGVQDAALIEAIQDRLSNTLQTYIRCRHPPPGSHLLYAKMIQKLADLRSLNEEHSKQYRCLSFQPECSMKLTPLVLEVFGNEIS

Assay [7] can be described thus: qHTS assay for small molecule agonists of retinoid X receptor alpha signaling (AID 588544).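 On activation: 0% = DMSO basal wells and 100% = reference agonist.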 As to conditions: HEK293T RXRa-UAS-bla, beta-lactamase reporter, 18 h; 530 nm emission.
Assay [8] addresses Retinoic acid receptor RXR-alpha (Homo sapiens) (UniProt P19793). The description is as above. Conditions: HEK293T RXRa-UAS-bla, beta-lactamase reporter, 18 h; series mostly up to 76.7 µM.
Assay [9] can be described thus: qHTS assay for small molecule antagonists of retinoid X receptor alpha signaling (AID 588546; active means well fitted inhibition curve with a large enough effect in the signal ratio, with a control signal flat, not every such curve was filed as active; the % refers to the signal ratio;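 further: cells stimulated with 9-cis-retinoic acid as agonist; on the % scale 0 is the no-effect control and ±100 the full control effect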). Conditions: HEK293T RXRa-UAS-bla, beta-lactamase ratio, antagonist mode; measured here: W530 green channel, cytotoxicity proxy. An outline of the steps: (§2)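 Beta-lactamase reporter inhibition, read as CCF4 fluorescence ratio (ex 405, em 460/530 nm) after 2 h at RT. HEK293T UAS-bla cells, 2500/well, were stimulated with 9-cis-RA at 500 or 100 nM final alongside test compound for 18 h at 37 C.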

Assay [10] concerns the target Retinoic acid receptor RXR-alpha (Homo sapiens) (UniProt P19793). The assay is described as above. As to conditions: HEK293T RXRa-UAS-bla, beta-lactamase ratio, antagonist mode. The essentials: as §2
The target of assay [11] is Thyroid hormone receptor beta (Homo sapiens) (UniProt P10828). Put plainly: qHTS assay for small molecule antagonists of thyroid hormone receptor beta signaling (AID 588547; active means well fitted inhibition curve with a large enough effect in the signal ratio, with a control signal flat, not every such curve was filed as active; the % refers to the signal ratio;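 further: cells stimulated with 0.4 nM T3 agonist during compound exposure; on the % scale 0 is the no-effect control and ±100 the full control effect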). Conditions: TR-UAS-bla HEK293, beta-lactamase ratio, antagonist mode, 18 h. The essentials: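 Inhibition of T3-driven (0.4nM final) beta-lactamase reporter activity was measured over 0.59 nM to 92 uM compound after 18 h at 37 C. The cells were GripTite HEK293 TR-UAS-bla in charcoal/dextran-stripped serum, with CCF4 ratio read-out and IC50 from Hill fits.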
Chain of Thyroid hormone receptor beta (Homo sapiens) (P10828 whole entry, looked up): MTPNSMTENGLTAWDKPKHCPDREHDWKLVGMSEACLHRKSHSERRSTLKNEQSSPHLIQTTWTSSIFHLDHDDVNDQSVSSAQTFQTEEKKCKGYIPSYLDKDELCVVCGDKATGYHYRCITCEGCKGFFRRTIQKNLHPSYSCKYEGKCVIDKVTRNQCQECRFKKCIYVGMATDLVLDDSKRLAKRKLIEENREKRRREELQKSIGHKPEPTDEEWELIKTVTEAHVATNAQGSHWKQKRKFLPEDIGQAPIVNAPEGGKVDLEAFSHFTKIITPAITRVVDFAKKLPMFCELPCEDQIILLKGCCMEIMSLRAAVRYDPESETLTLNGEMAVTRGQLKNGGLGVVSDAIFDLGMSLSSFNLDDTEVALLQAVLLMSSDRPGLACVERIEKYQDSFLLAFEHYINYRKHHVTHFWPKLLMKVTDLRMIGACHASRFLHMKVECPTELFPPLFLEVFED

Assay [12] deals with Voltage-gated inwardly rectifying potassium channel KCNH2 (Homo sapiens) (UniProt Q12809). Briefly: qHTS Assay for Small Molecule Inhibitors of the Human hERG Channel Activity (AID 588834; active means well fitted inhibition curve with a large enough effect;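 further: top concentration of the series differs between compounds; on the % scale 0 is the no-effect control and ±100 the full control effect; lower thallium flux fluorescence means stronger hERG block; nearly all actives have a fitted effect of over 50% in size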). As to conditions: U2OS BacMam hERG, FluxOR thallium flux fluorescence; series mostly up to 92.2 µM. An outline of the steps: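 Blockade is seen as reduced FluxOR thallium-flux fluorescence in U2OS cells expressing hERG from a BacMam construct, in Opti-MEM with 2% FCS. Concentration-response data fitted to the Hill equation for AC50.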
Chain of Voltage-gated inwardly rectifying potassium channel KCNH2 (Homo sapiens) (Q12809 whole entry, looked up): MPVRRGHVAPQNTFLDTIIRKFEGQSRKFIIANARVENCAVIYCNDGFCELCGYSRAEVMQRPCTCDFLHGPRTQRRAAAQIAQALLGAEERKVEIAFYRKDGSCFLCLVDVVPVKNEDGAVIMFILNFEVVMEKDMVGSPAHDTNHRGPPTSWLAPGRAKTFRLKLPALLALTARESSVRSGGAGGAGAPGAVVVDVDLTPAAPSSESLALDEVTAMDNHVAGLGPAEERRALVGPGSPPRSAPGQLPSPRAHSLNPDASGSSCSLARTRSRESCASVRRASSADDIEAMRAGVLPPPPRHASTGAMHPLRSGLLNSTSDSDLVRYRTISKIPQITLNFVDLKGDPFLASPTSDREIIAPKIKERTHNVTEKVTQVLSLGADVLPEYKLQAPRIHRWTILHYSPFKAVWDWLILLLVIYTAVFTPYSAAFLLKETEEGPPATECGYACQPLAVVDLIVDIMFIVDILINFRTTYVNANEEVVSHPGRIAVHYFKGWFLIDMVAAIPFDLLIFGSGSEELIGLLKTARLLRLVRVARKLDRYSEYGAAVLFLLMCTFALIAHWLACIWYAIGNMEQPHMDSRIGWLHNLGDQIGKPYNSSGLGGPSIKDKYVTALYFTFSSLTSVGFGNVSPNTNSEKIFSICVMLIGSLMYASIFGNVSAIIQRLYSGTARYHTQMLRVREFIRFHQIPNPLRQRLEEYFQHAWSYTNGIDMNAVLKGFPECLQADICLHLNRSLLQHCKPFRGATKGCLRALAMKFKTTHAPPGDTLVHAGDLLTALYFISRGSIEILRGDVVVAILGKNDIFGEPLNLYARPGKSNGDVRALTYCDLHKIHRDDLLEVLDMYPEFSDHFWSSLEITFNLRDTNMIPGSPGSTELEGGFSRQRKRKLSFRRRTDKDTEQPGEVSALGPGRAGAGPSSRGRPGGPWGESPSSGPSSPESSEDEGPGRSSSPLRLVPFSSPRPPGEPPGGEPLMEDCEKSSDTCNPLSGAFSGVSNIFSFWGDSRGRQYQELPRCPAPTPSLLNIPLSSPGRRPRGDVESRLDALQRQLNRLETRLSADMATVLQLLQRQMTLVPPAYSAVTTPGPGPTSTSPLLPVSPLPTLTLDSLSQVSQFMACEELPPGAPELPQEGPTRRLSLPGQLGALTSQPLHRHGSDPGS

Assay [13] is described as follows: qHTS assay for small molecule agonists of the antioxidant response element (ARE) signaling pathway (AID 651741; active means well fitted activation curve with a large enough effect in the signal ratio; the % refers to the signal ratio; further: potency means the concentration at half of the fitted maximal effect; on activation: % of control where 0% means no effect). As to conditions: HepG2 ARE-bla reporter, beta-lactamase FRET ratio, 16 h; series mostly up to 96 µM. The essentials:
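Quantitative HTS in HepG2 cells stably expressing an ARE-beta-lactamase reporter; 16 h compound exposure at 37 C, followed by 2 h room-temperature incubation with LiveBLAzer B/G FRET substrate and fluorescence measurement.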

A short description of assay [14]: qHTS assay for small molecule activators of the p53 signaling pathway (AID 651743; active means well fitted activation curve with a large enough effect in the signal ratio, not every such curve was filed as active; the % refers to the signal ratio; further: % of control where 0% means no effect). As to conditions: HCT-116 p53RE-bla, beta-lactamase FRET ratio, 16 h; stronger effect = higher value. An outline of the steps: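 Read-out is fluorescence intensity from the LiveBLAzer B/G FRET substrate, added for 2 hours at room temperature after HCT-116 p53RE-bla cells had been incubated with compounds for 16 hours at 37 C.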

The nature of assay [15]: qHTS assay for small molecule activators of the nuclear factor-kappa B (NF-kB) signaling pathway (AID 651749; active means well fitted activation curve with a large enough effect in the signal ratio; the % refers to the signal ratio; further: % of control where 0% means no effect). Conditions: NF-kB-bla ME-180 cells, beta-lactamase FRET ratio, 16 h; stronger effect = higher value. The essentials: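 Readout: beta-lactamase reporter driven by an NF-kB response element, detected fluorescently as loss of FRET. Cells were the ME-180 line, treated 16 hr at 37C with pin-transferred compound.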

The target in assay [16] is Vitamin D3 receptor (Homo sapiens) (UniProt P11473). Briefly: qHTS assay for small molecule agonists of vitamin D receptor signaling (AID 588543).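 Further: 0% = DMSO basal and 100% = reference agonist control.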 Conditions: HEK293T VDR-UAS-bla, beta-lactamase ratio, 16 h; series mostly up to 76.8 µM. The essentials:
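Measured: β-lactamase reporter activity (CCF4, 405 nm excitation, 460/530 nm emission) in HEK293T VDR-UAS-bla cells after 16 h compound exposure at 37 °C. Normalization against 50 nM 1α,25-dihydroxyvitamin D3 and DMSO; Hill-fit EC50.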

Assay [17] concerns the target Thyroid hormone receptor beta (Homo sapiens) (UniProt P10828). Put plainly: qHTS assay for small molecule agonists of thyroid hormone receptor beta signaling (AID 588545).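 Further: 0% = DMSO only and 100% = 10 nM T3.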 As to conditions: TR-UAS-bla GripTite HEK 293, beta-lactamase ratio, agonist mode, 18 h, percent of T3 response, DMSO as zero; series mostly up to 76.7 µM. The essentials:
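Efficacy and EC50 values derive from Hill fits of qHTS titration data, normalized to 10 nM T3 and DMSO-only wells. HEK 293 reporter cells were stimulated for 18 hrs at 37 C, with beta-lactamase activity measured by CCF4 fluorescence.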

Chain of Peroxisome proliferator-activated receptor gamma (Homo sapiens) (P37231 whole entry, looked up): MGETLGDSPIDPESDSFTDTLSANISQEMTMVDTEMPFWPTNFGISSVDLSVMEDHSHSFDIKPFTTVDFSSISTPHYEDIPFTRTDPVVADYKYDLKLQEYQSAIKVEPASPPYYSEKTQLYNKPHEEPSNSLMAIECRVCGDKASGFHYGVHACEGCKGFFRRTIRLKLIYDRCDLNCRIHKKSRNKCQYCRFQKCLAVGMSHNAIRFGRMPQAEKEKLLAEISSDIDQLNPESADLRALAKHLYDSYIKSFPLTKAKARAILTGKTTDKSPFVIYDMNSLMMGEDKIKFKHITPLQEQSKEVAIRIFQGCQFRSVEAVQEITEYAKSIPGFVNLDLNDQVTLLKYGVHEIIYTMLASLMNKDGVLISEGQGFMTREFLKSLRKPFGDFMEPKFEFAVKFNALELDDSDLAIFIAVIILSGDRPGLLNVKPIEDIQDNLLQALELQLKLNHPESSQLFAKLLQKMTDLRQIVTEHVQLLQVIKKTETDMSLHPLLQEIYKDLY
Chain of Peroxisome proliferator-activated receptor delta (Homo sapiens) (Q03181 whole entry, looked up): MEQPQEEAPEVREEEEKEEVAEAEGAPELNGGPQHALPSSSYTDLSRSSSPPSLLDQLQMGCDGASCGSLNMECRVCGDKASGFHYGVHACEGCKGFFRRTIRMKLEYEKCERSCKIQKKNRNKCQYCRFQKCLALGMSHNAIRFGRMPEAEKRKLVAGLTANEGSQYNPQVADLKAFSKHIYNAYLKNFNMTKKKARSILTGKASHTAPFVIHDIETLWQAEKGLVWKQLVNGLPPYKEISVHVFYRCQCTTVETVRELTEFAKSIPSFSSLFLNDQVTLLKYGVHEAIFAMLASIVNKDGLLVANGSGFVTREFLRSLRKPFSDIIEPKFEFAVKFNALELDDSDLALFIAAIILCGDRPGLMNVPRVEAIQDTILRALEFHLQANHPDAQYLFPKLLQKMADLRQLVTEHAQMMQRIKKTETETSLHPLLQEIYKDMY
Chain of Retinoic acid receptor RXR-alpha (Homo sapiens) (P19793 whole entry, looked up): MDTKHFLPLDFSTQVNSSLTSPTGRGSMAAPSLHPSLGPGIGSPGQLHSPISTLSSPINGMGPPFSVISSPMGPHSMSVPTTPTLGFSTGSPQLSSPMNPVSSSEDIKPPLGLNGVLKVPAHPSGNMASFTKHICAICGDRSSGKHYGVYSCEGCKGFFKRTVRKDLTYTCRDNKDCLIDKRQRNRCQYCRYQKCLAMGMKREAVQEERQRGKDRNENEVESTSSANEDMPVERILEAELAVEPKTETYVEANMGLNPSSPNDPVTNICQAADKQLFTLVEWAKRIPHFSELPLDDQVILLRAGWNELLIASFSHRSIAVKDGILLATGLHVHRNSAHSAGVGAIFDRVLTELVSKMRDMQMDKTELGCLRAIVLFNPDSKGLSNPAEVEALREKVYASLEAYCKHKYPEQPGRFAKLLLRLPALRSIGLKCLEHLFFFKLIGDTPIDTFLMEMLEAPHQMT

Take `CNc1ccccc1`: the activation in [1] was 19.8% (inactive); in assay [14] it was 2.04% (inactive); in assay [15] it was -1.25% (inactive). In addition, the outcome in assay [2], in assay [5], in assay [6] and in assay [8] was inactive. Besides, the max response in [3] was -16.9%; in assay [7], -0.986%; in [9] it was -0.675%; in [10], 29.8% (inactive). Besides, the Potency result in assay [4], in [12] and in assay [13] was “inactive” in each case. The activity change % (negative = inhibition) in assay [11] was -1.47% (inactive).
Turning to `c1ccc2c(c1)ccc1ncccc12`, the activation in assay [1] was -5.6% (inactive). Also, the outcome in assay [2], in assay [5] and in assay [8] was inactive. Besides, the max response in assay [3] was 23.6%; in [7], -7.03%; in assay [9], -6.57%; in [10], -11.7% (inactive). Further, the Potency result in assay [4], in assay [12] and in assay [13] was “inactive” in each case.
As for `Nc1nc(-c2ccccc2)cs1`, the activation was 1.27% (inactive) in assay [1] and 0.279% (inactive) in [15]. Further, the outcome in assay [2], in assay [5], in assay [6], in assay [16] and in assay [8] was inactive. The max response in assay [3] is -2.19%; in assay [7] it was -6.18%; in [9] it was 7.15%; in assay [10], -5.77% (inactive). The Potency entry in [4] and in assay [12] was “inactive” throughout. For the same compound, the Potency in assay [13] was 37.6 µM (active).
Turning to `O=[N+]([O-])c1ccccc1CCO`, the activation in [1] is 3.95% (inactive); in [14], -1.31% (inactive); in assay [15], -0.881% (inactive). In addition, the outcome in [2], in assay [5], in [6], in [8] and in [17] was inactive. For the same compound, the max response is -6.01% in assay [3], 4.35% in assay [7], -5.47% in [9] and -8.97% (inactive) in assay [10]. Further, the Potency result in assay [4] and in [12] was “inactive” in each case.
For `CN(C)c1cccc(O)c1`, the values for the activation in [1] and in assay [15] were -1.05% (inactive) and -0.862% (inactive), respectively. The outcome in [2], in assay [5], in assay [6], in assay [16] and in assay [8] was inactive. Also, the max response in [3] was -10%; in assay [7], -0.228%; in assay [9], -1.21%. In addition, the Potency entry in assay [4] and in [12] was “inactive” each time. Also, in [11], the activity change % (negative = inhibition) is 5.73% (inactive).
As for `O=[N+]([O-])c1ccc(NCCO)c(OCCO)c1`, the activation in assay [1] is 5.48% (inactive); in assay [14], -3% (inactive). Also, the result in assay [2], in assay [5], in [16], in assay [8] and in assay [17] was inactive. Moreover, the max response in [3] was 15.8%; in assay [7], 4.58%; in assay [9], -6.21%; in assay [10] it was -6.4% (inactive). The Potency result in assay [4] and in [12] was “inactive” each time.
For `CC(C)=CCC/C(C)=C/C=O`, the activation in assay [1] is -2.98% (inactive) and -2.55% (inactive); in assay [14], -0.8% (inactive) and -0.838% (inactive). Also, the result in assay [2], in assay [5], in [6], in assay [16] and in assay [8] was inactive. The max response in assay [3] is -1.69% and 16.6%; in assay [7], 15.9% and -0.251%; in assay [9] it was 6.99% and -4.75%; in assay [10], 4.52% (inactive) and -4.94% (inactive). Further, the Potency entry in [4], in assay [12] and in assay [13] was “inactive” throughout.
With `CC(=O)c1nccs1`, the activation in assay [1] is -5.55% (inactive); in [14], -4.02% (inactive). The outcome in [2], in assay [5], in [6], in [16] and in assay [8] was inactive. The max response in assay [3] is -6.53%; in assay [7] it was 4.76%; in [9] it was -5.53%; in assay [10], -9.7% (inactive). Moreover, the Potency result in assay [4] and in assay [13] was “inactive” in each case. Further, the activity change % (negative = inhibition) in assay [11] was 1.64% (inactive).
With `Cc1c(N)cccc1N`, the figures for the activation in assay [1] and in assay [15] were -2.97% (inactive) and -1.33% (inactive), respectively. Moreover, the result in assay [2], in [6], in assay [16], in assay [8] and in [17] was inactive. The max response in assay [3] was -12.4%; in assay [7] it was -3.37%; in assay [9], -4.94%. Besides, in assay [4], the Potency entry was “inactive”. In addition, the activity change % (negative = inhibition) in assay [11] was -2.96% (inactive).
